# PLK1 PBD block – PLK1 (human) polo-box domain binding inhibition; Plk1 PBD binding of FITC phosphopeptide, fluorescence polarization; P53350; Potency, µM, most hits filed as inhibitors; 2.8% of 360,000 active; note: series mostly up to about 57 µM; nearly all actives have a fitted effect of over 65% in size
# VDR inhibitor – blocks the human vitamin D receptor | Potency, µM, hits mostly inhibitors | 0.93% of 400,000 active | VDR-SRC2-3 peptide fluorescence polarization, 2 h
# Target sequence (P11473 whole entry, looked up): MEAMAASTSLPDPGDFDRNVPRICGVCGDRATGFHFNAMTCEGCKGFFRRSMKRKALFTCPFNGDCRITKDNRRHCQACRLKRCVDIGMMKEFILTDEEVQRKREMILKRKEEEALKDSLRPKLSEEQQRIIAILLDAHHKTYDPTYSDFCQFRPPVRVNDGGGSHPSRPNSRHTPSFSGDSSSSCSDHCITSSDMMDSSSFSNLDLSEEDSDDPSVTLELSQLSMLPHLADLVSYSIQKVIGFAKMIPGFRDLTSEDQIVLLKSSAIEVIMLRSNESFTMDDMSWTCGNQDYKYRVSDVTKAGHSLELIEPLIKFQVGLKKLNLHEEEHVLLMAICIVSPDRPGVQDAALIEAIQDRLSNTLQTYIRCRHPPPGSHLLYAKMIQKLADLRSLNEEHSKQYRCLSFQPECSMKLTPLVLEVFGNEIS
#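 After 23 nl compound addition and a short centrifugation, plates sat for 2 hours at ambient temperature; polarization of fluorescence then indicated loss of VDR binding to peptide SRC2-3.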
# Sfp PPTase inh – blocks B. subtilis Sfp PPTase activity; Biochemical Sfp PPTase activity, qHTS; Potency, µM, hits mostly inhibitors; 3.5% of 310,000 active; AID 1490;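 note: the enzyme is Sfp with the accession as filed and its product quenches rhodamine fluorescence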
#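 After 15 min at room temperature with compound, 15 nM Sfp received 5 uM rhodamine-CoA plus 12.5 uM BHQ-2-ybbR (50 mM Hepes pH 7.6, 10 mM MgCl2). Rate came from the fluorescence difference over 30 min, ex 525/em 598 nm.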
# 12-LOX inh – ALOX12 (human) lipoxygenase inhibition | P18054 | purified 12hLO, xylenol orange hydroperoxide absorbance | Potency, µM (highest dose often 108 µM), hits mostly inhibitors | 1.1% of 580,000 active | AID 1671190
#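 Purified human 12hLO at 150 nM in 25 mM Hepes, 0.01% Triton X-100, pH 7.0, preincubated 15 min at room temperature with compound. Reaction started with 40 uM arachidonic acid, 30 min at room temperature. Hydroperoxide measured by Fe-xylenol orange, 573/405 nm absorbance ratio.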
# A number is an active result; - = inactive; ? = inconclusive; . = not tested or not shown; ! = not active in a repeat. An excerpt weighted towards active compounds, which were near 4.2% of everything screened. Calls come from the whole dose curve; as a rule, active = well fitted curve in the direction sought with a large enough effect; inconclusive = small, poorly fitted or top-dose-only effect, or another doubt; inactive = no such curve, though single readings can be large; an effect the other way counts as inactive or inconclusive.
SMILES,PLK1 PBD block,VDR inhibitor,Sfp PPTase inh,12-LOX inh
CCOc1ccc2[nH]c(=O)c(CN(CCO)C(c3nnnn3C3CCCCC3)C(C)C)cc2c1 (stereo not given),-,-,89.1µM,-
COc1ccc(O)c(C(=O)C2c3ccccc3C(=O)N2c2ccc(C)cc2)c1 (stereo not given),?,-,22µM,?
CCC(CC)C(=O)NCCc1ccc(S(N)(=O)=O)cc1,-,-,-,-
COCCN1CCCN(C(=O)c2ccc(F)c(F)c2)c2ccccc21,.,.,.,45µM
O=C(NNc1c2ccccc2nc2ccccc12)c1ccc(Cl)cc1,-,-,-,-
Fc1ccc(Nc2ncnc3sc4c(c23)CCC4)cc1,-,-,-,?
CC(C)C(NC(=O)CSc1ccccc1F)c1ccc2c(c1)OCCCO2 (stereo not given),.,.,.,-
COc1cc2[nH]c(=S)n(CCCN3CCOCC3)c(=O)c2cc1OC,-,-,?,?
COc1cc(/C=C2/C(=O)NN(c3cccc(C)c3)C2=O)ccc1OC(=O)c1ccco1,2.99µM,50.1µM,44.7µM,35.5µM
NC(=NCc1ccc(Cl)cc1Cl)NC(=O)c1nc(Cl)c(N)nc1N,.,-,25.1µM,?
Cc1ccc(C(=O)NC(C)c2ccc3c(c2)OCO3)s1 (stereo not given),11.9µM,?,-,-
COC(=O)N/N=C/c1ccc(-c2cc(Cl)cc(Cl)c2)o1,-,-,-,-
O=C(O)c1[nH]c2ccccc2c1C(c1cc(Br)ccc1O)c1c(C(=O)O)[nH]c2ccccc12,17µM,?,-,?
O=C(c1ccco1)N1CCN(c2nc(C3CC3)nc3sc4c(c23)CCCC4)CC1,-,?,79.4µM,.
O=C(c1ccc(-n2cncn2)c([N+](=O)[O-])c1)N1CCN(S(=O)(=O)c2ccc(Br)cc2)CC1,-,-,.,-
Cn1nnc2sc3c(c2c1=O)CCCC3,?,-,50µM,-
CC(C)c1ccc(C2c3c(oc4ccc(Cl)cc4c3=O)C(=O)N2CCCN2CCOCC2)cc1 (stereo not given),.,-,.,?
CC(=O)Nc1ccc(-c2csc(NC(C)C)n2)c(F)c1,.,.,.,-
Cc1ccc(NNC(=S)Nc2ccc(C(C)C)cc2)c(C)c1,17µM,-,-,35µM
CCOC(=O)NNC(=S)NCC1CCCO1 (stereo not given),.,.,.,6.3µM
CCOC(=O)C(NC(=O)c1ccccc1)=C(C)C,-,-,-,-
CCc1cccc(CC)c1NC(=O)c1c(C)oc2ccc(O)c(CN3CCCC3)c12,.,-,.,-
CC(C)Cn1c(SCC(=O)Nc2cccc(S(N)(=O)=O)c2)nc2ccccc2c1=O,?,-,-,-
CCc1ccc(/C=N/NC(=S)NCCc2ccccc2)cc1,-,-,-,22µM
CC[C@H](C)[C@H](NC(N)=O)C(=O)NCCc1ccc(OC)cc1,-,-,-,-
SMILES,PLK1 PBD block,VDR inhibitor,Sfp PPTase inh,12-LOX inh
NNc1nccc(Nc2ccccc2C(=O)O)n1,-,-,50µM,-
O=C(NCc1cccnc1)c1ccc(-c2cccc(Cl)c2Cl)o1,-,-,15.8µM,-
Cc1ccc(-c2nc(-c3nccc4ccccc34)oc2-c2ccccc2)cc1,-,-,-,-
COc1ccc(F)cc1S(=O)(=O)NCC1CCCO1 (stereo not given),-,-,-,-
COc1cc(-c2ccc(C(F)(F)F)cn2)cc2c1OCCN(S(=O)(=O)C[C@]13CC[C@H](CC1=O)C3(C)C)C2,.,.,.,-
CC(C)(C)c1ccc(C(=O)Nc2cc(C(F)(F)F)ccc2F)cc1,.,.,.,-
Cc1ccc(NC(=S)NNC(=S)Nc2cccc(C(F)(F)F)c2)cc1,19µM,28µM,28µM,?
CC(C)(C)c1ccc(C(=O)OCC(=O)Nc2cccc(S(=O)(=O)NC3=NCCC3)c2)cc1,-,.,.,-
CN(C(=O)CC1C(=O)NCCN1Cc1ccccc1C(F)(F)F)C1CCOCC1 (stereo not given),11µM,?,-,-
Cc1ccc(C)c(NC(=O)CCNS(=O)(=O)c2ccc3c(c2)CCCC(=O)N3)c1,.,-,.,-
COCCNC(=O)C(OC(=O)CC1Sc2ccccc2NC1=O)c1ccccc1 (stereo not given),-,-,-,-
CS(=O)(=O)c1ccc(N)c(SSc2cc(S(C)(=O)=O)ccc2N)c1,0.95µM,25µM,.,?
CC[n+]1c(/C=C/N(C)c2ccccc2)n(-c2ccccc2)c2ccc(-c3nc4ccccc4s3)cc21,-,-,45µM,.
Cc1ccc(-n2nc(C(=O)N3CCN(c4cc(Cl)ccc4C)CC3)c(=O)n(C)c2=O)cc1,.,-,.,-
CC(=O)c1cnc(-c2ccccc2Cl)s1,-,-,-,-
CN=c1scc(-c2ccc([N+](=O)[O-])cc2)n1/N=C/c1ccco1,-,-,-,?

# Screening results: PubChem, National Center for Advancing Translational Sciences (NCATS)
